MITF inh: blocks human microphthalmia-associated transcription factor. AID 1259374. O75030. inhibition, % at 2.6 µM. 0.91% of 650,000 active. AlphaScreen MITF homodimerization, bead proximity signal; in the data active = inhibition above about 50%;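 note: 0% = vehicle wells with protein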
Target sequence (O75030 whole entry, looked up): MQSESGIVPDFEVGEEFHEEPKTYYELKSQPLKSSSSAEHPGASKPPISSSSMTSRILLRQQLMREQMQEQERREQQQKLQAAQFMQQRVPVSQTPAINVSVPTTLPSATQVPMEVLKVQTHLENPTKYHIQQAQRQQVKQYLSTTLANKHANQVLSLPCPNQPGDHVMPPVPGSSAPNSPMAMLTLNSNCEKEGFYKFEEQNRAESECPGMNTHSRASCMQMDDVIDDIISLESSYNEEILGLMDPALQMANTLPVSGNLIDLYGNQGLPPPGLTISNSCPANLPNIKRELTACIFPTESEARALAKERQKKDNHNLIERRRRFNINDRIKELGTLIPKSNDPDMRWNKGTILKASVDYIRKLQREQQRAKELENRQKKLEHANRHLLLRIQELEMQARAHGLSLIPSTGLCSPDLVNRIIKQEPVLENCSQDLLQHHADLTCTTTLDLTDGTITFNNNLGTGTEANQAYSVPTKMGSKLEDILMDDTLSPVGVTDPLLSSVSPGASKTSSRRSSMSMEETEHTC
GPR151 ag: activators of human GPR151; Q8TDV0; PathHunter beta-arrestin GPR151 cells, luminescence; activation, % at 11.2 µM; 1% of 650,000 active; AID 1508602; in the data active = activation above about 4.9%;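 note: 0% = median of compound wells and 100% = cells with positive control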
FBW7 act: activators of human E3 ligase FBW7. normalized activity (activation), % at 26.1 µM. 0.13% of 650,000 active. Q969H0. AID 1259310. AlphaScreen FBW7–phospho-cyclin E peptide binding, activator screen; in the data active = normalized activity above about 1.9%;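 note: purified mutant Fbw7 with reduced substrate affinity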
TEAD-YAP block: TEAD-YAP interaction inhibition. HEK-TIYL cells, TEAD-Gal4/YAP UAS-luciferase luminescence. inhibition, % at 9.12 µM. 1.4% of 640,000 active; in the data active = inhibition above about 32%;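 note: 0% = median of test compound wells and 100% = reference inhibitor wells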
Active calls of the source: *. Most compounds without a hit are left out; they make up all but 3.5% or so of the library.

SMILES	MITF inh	GPR151 ag	FBW7 act	TEAD-YAP block
c1ccc(CN2CCC(c3ccncc3)CC2)nc1	9	0	0	3
CC(C)OCc1cc(CN2CCCCC2)c(O)c2ncccc12	104*	-1	-1	86*
COc1ccc(CNCc2ccccc2Cl)cc1OC	28	-1	0	-8
CCCC(=O)NC(=S)Nc1cccc(-c2nn3c(C)nnc3s2)c1	22	0	0	2
CC(C)n1cnc2c(Nc3ccc(N4CCOCC4)cc3)nc(Nc3ccc(-n4ccnc4)cc3)nc21	3	4	0	50*
COc1ccc([N+](=O)[O-])cc1NC(=O)c1sc2nc3n(c(=O)c2c1C)CCCCC3	-3	1	0	-3
CCN(CCn1cccn1)C(=O)CC1C(=O)NCCN1Cc1ccc(-c2ccccc2)cc1 (stereo unspecified)	2	-1	1	17
COc1ccc(/C=C/c2ccc(N)cc2)cc1	13	-1	0	41*
COC(=O)c1c(C)[nH]c(-c2csc(N)n2)c1C	13	0	0	51*
CCOc1ccc(C=Nc2ccc(C(=O)O)cc2)c(O)c1	14	-1	0	-13
CC(=O)OC1C2CC(C1I)C(C(F)(F)F)(C(F)(F)F)N2 (stereo unspecified)	10	0	0	1
COc1cc(NC(=O)c2cnc(N3CCCC3CO)s2)cc(OC)c1OC (stereo unspecified)	1	1	0	-7
O=C(Nc1cccc([N+](=O)[O-])c1)c1cc2ccccc2cc1O	-1	-1	0	34*
COc1ccc(CCc2ccc(OC)c(OC)c2)cc1OC	8	-1	0	-1
Cc1nc(C)n(-c2ccc(Nc3nccc(N(CCO)Cc4ccccc4)n3)cc2)n1	-6	1	0	51*
Cc1nn(C)c(C)c1-c1cc(NCCc2ccc(O)cc2)ncn1	8	0	0	-10
Fc1ccccc1C1CC(c2ccccc2)=NN1c1ccccc1 (stereo unspecified)	6	0	3.3*	6
c1ccc(CCNc2nccn3c(-c4ccsc4)cnc23)nc1	-14	-1	-1	50*
Cc1cccc(NS(=O)(=O)c2nnc(NC(=O)c3ccccc3F)s2)c1	-5	-2	0	-3
Cc1ccc2nc(=S)n(C(=O)c3ccccc3F)n2c1	2	-1	0	62*
O=S(=O)(c1ccc(-c2csc(=Nc3ccc(OC(F)(F)F)cc3)n2CCCO)cc1)N1CCCC1	9	0	0	10
C=CCn1c(SCC(=O)N2CCN(c3ccccc3)CC2)nnc1-c1ccccc1O	22	-2	0	33*
CCOc1ccccc1C1CC(=O)NC(SCC(=O)OC)=C1C#N (stereo unspecified)	7	0	0	59*
CC(C)N(CCNc1nc(Nc2nccc3ccccc23)nc2c1ncn2C(C)C)C(C)C	20	-1	0	50*
CCc1nn(CC(=O)NCc2ccco2)c(=O)c2cc3sc(C)cc3n12	19	-1	0	5
SMILES	MITF inh	GPR151 ag	FBW7 act	TEAD-YAP block
CCOc1ccc(C(=O)NC(=S)Nc2ccc(Br)cn2)cc1	11	0	0	-6
CCOc1cc(C2C(C(=O)OC)=CN(Cc3ccc(OC)c(OC)c3)C=C2C(=O)OC)ccc1O	13	0	1	48*
C=CCn1c(NCCc2ccccc2)nc2c1c(=O)n(C)c(=O)n2C	-18	1	0	37*
COc1ccc(CNC(=O)CCCn2c(SCC(=O)Nc3ccc(OC)cc3OC)nc3cc4c(cc3c2=O)OCO4)cc1	-7	2	0	3
CC(=O)NC(c1ccco1)c1cc([N+](=O)[O-])c2cccnc2c1O (stereo unspecified)	55*	-1	0	-2
Oc1cccc(Nc2nc(-c3cccnc3)cs2)c1	9	-2	0	45*
COc1cccc(CN2CCN(C(=O)c3c(OC)cccc3OC)CC2)c1	17	0	0	4
Cc1ccc2nc(SCC(=O)Nc3ccc4c(c3)OCO4)c(C#N)cc2c1	14	-2	0	-4
O=c1[nH]c(=S)n(Cc2ccco2)c(O)c1/C=C1\C=CC=N1	101*	1	-1	-3
C[C@@H](O)[C@@H]1NC(=O)[C@@H]2C[C@H](NCc3sc4ccccc4c3Cl)CN2C1=O	14	1	0	5
COc1cncc(-c2cnn3ccc(Nc4ccc(N5CCOCC5)cc4)nc23)c1	7	0	0	39*
CN1CC[C@@H](Oc2ccnc(C(=O)Nc3ccc4[nH]ncc4c3)c2)C1	11	0	0	66*
CCOC(=O)C1=C(C)N=c2s/c(=C\c3ccc(-c4cc(Cl)ccc4C)o3)c(=O)n2C1c1ccc2c(c1)OCO2 (stereo unspecified)	8	-2	0	-4
CC(=O)Nc1ccc(Nc2nc(N3CCC(N4CCOCC4)CC3)nc3c2ncn3-c2ccsc2)cc1	-8	-1	0	46*
Cc1cc(C)c2c(N)c(C(=O)Nc3nccs3)sc2n1	0	-1	0	70*
CC(C)Nc1cc(NCCO)c2noc3c2c1C(=O)c1ccccc1-3	43	-2	0	37*
CCOc1ccc(C2=CC(c3cc(OC)c(OC)c(OC)c3)n3nnnc3N2)cc1 (stereo unspecified)	5	2	0	44*
CCN(CC)CCCNC(=O)/C=C/c1ccccc1Cl	4	0	0	3
NC(=O)c1ccccc1Nc1cc(NC(=O)C2CCc3ccccc32)ncc1C(F)(F)F (stereo unspecified)	16	1	0	75*
CC(C)(C)c1ccc(-c2cn(-c3ccccc3)c3[n+]2CCCS3)cc1	4	1	0	84*
C=CCN=C1NN=C(c2cc(C)n(CCOC)c2C)CS1	5	-7	0	95*
O=C(Nc1cccc(-c2nc3ccccc3[nH]2)c1)c1cccc2nccnc12	1	2	0	34*
CC(OC(=O)c1ccc(O)cc1)C(=O)Nc1cccc([N+](=O)[O-])c1 (stereo unspecified)	0	3	0	10
CCN(CC)CCN1C(=O)c2cccc3c(Cl)ccc(c23)C1=O	3	1	0	70*
CC(C)n1cnc2c(NC3CCN(Cc4ccccc4)CC3)nc(-c3ccc(C(N)=O)cc3)nc21	-8	-2	0	92*
SMILES	MITF inh	GPR151 ag	FBW7 act	TEAD-YAP block
CCOc1ccc(C(=O)N2CCN(c3oc(-c4ccc(Cl)cc4)nc3C#N)CC2)cc1	-3	2	0	2
COc1ccc2c(c1)CC(c1nc3ccc(-c4cnc(N)nc4)cc3o1)CO2 (stereo unspecified)	-5	0	0	-1
COc1ccccc1-c1cnc2ccc(NCc3cccs3)nn12	-6	0	1.9*	-11
COc1cc(OC)c(OC)cc1CN1CCN(C(=O)c2cccc(Cl)c2)CC1	26	0	0	1
CN(C)CCNS(=O)(=O)c1ccc(Sc2nnnn2-c2ccccc2)c([N+](=O)[O-])c1	0	1	0	84*
COc1ccc(NC(=O)/C(C#N)=C/c2ccc(Br)o2)cc1	9	0	0	-14
Cc1nn(CC(=O)c2ccc(C3CCCCC3)cc2)c(=O)c(C#N)c1C	4	-2	0	3
O=[N+]([O-])c1ccc2c(c1)c(-c1ccccc1)nc1nnnn12	0	0	0	19
N/C(=N\OC(=O)/C=C/c1ccccc1)c1cccc([N+](=O)[O-])c1	17	1	0	2

Assay outcomes (PubChem BioAssay)
